# Assay results reported in PubChem BioAssay AID1159580 (chemical genetic matrix, 2015).
# Where “and” joins values, the source holds several entries; their conditions need not be identical. Equal values may be shown once. Among all 5,500 compounds or so, about 2,000 (36%) were called active. Another 18% or so got no clear call; they are omitted. No stated cut-off is given here; in the data, active means normalized growth mostly below about 0.91 (no sharp cut-off); inconclusive means no clear call, values can overlap the other calls; inactive means mostly above about 0.92. Some of the results follow.
# Test: chemical genetic growth profiling, strain panel (AID 1159580);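 further: tested at 20 µM; growth read once vehicle control cultures reached saturation at 30 °C; 1 = growth at the plate median or of vehicle wells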
# Conditions: growth OD
smiles,measurement,setting,value
N#C/C(=N/Nc1ccc(C(F)(F)F)cc1)C(=O)C1CC1,normalized growth,"S. cerevisiae deletion strains, locus YAL013W, strain DEP1, stronger effect = lower value",0.942 (inactive)
same,normalized growth,"S. cerevisiae deletion strains, locus YAR019C, strain CDC15, stronger effect = lower value",0.952 (inactive)
same,normalized growth,"S. cerevisiae deletion strains, locus YBL105C, strain PKC1, stronger effect = lower value",0.947 (inactive)
same,normalized growth,"S. cerevisiae deletion strains, locus YBR135W, strain CKS1, stronger effect = lower value",0.941 (inactive)
same,normalized growth,"S. cerevisiae deletion strains, locus YBR136W, strain MEC1, stronger effect = lower value",0.942 (inactive)
same,normalized growth,"S. cerevisiae deletion strains, locus YBR160W, strain CDC28, stronger effect = lower value",0.942 (inactive)
same,normalized growth,"S. cerevisiae deletion strains, locus YBR229C, strain ROT2, stronger effect = lower value",0.96 (inactive)
same,normalized growth,"S. cerevisiae deletion strains, locus YCL061C, strain MRC1, stronger effect = lower value",0.978 (inactive)
same,normalized growth,"S. cerevisiae deletion strains, locus YDL017W, strain CDC7, stronger effect = lower value",0.953 (inactive)
same,normalized growth,"S. cerevisiae deletion strains, locus YDL028C, strain MPS1, stronger effect = lower value",0.938 (inactive)
same,normalized growth,"S. cerevisiae deletion strains, locus YDL101C, strain DUN1, stronger effect = lower value",0.976 (inactive) and 0.966 (inactive)
same,normalized growth,"S. cerevisiae deletion strains, locus YDL108W, strain KIN28, stronger effect = lower value",0.937 (inactive)
same,normalized growth,"S. cerevisiae deletion strains, locus YDL132W, strain cdc53, stronger effect = lower value",0.937 (inactive)
same,normalized growth,"S. cerevisiae deletion strains, locus YDL134C, strain PPH21, stronger effect = lower value",0.791 (active)
same,normalized growth,"S. cerevisiae deletion strains, locus YDL214C, strain PRR2, stronger effect = lower value",0.904 (inactive)
same,normalized growth,"S. cerevisiae deletion strains, locus YDR052C, strain DBF4, stronger effect = lower value",0.953 (inactive)
same,normalized growth,"S. cerevisiae deletion strains, locus YDR054C, strain cdc34, stronger effect = lower value",0.95 (inactive)
same,normalized growth,"S. cerevisiae deletion strains, locus YDR150W, strain NUM1, stronger effect = lower value",0.928 (inactive)
same,normalized growth,"S. cerevisiae deletion strains, locus YDR226W, strain ADK1, stronger effect = lower value",0.97 (inactive)
same,normalized growth,"S. cerevisiae deletion strains, locus YDR477W, strain SNF1, stronger effect = lower value",0.932 (inactive)
same,normalized growth,"S. cerevisiae deletion strains, locus YEL061C, strain CIN8, stronger effect = lower value",0.857 (active)
same,normalized growth,"S. cerevisiae deletion strains, locus YER123W, strain YCK3, stronger effect = lower value",0.88 (inactive)
same,normalized growth,"S. cerevisiae deletion strains, locus YER133W, strain GLC7, stronger effect = lower value",0.93 (inactive)
same,normalized growth,"S. cerevisiae deletion strains, locus YFL009W, strain cdc4, stronger effect = lower value",0.942 (inactive)
same,normalized growth,"S. cerevisiae deletion strains, locus YFL029C, strain CAK1, stronger effect = lower value",0.945 (inactive)
same,normalized growth,"S. cerevisiae deletion strains, locus YFR003C, strain YPI1, stronger effect = lower value",0.95 (inactive)
same,normalized growth,"S. cerevisiae deletion strains, locus YFR019W, strain FAB1, stronger effect = lower value",0.92 (inactive)
same,normalized growth,"S. cerevisiae deletion strains, locus YFR028C, strain CDC14, stronger effect = lower value",0.964 (inactive)
same,normalized growth,"S. cerevisiae deletion strains, locus YGR040W, strain KSS1, stronger effect = lower value",0.905 (inactive)
same,normalized growth,"S. cerevisiae deletion strains, locus YGR052W, strain FMP48, stronger effect = lower value",0.922 (inactive)
same,normalized growth,"S. cerevisiae deletion strains, locus YGR078C, strain PAC10, stronger effect = lower value",0.957 (inactive)
same,normalized growth,"S. cerevisiae deletion strains, locus YGR092W, strain DBF2, stronger effect = lower value",0.855 (inactive)
same,normalized growth,"S. cerevisiae deletion strains, locus YGR229C, strain SMI1, stronger effect = lower value",0.948 (inactive)
same,normalized growth,"S. cerevisiae deletion strains, locus YHR030C, strain SLT2, stronger effect = lower value",0.482 (active) and 1.02 (inactive)
same,normalized growth,"S. cerevisiae deletion strains, locus YHR079C, strain IRE1, stronger effect = lower value",0.958 (inactive)
same,normalized growth,"S. cerevisiae deletion strains, locus YHR082C, strain KSP1, stronger effect = lower value",0.989 (inactive)
same,normalized growth,"S. cerevisiae deletion strains, locus YHR087W, strain rtc3, stronger effect = lower value",0.951 (inactive)
same,normalized growth,"S. cerevisiae deletion strains, locus YHR205W, strain SCH9, stronger effect = lower value",0.889 (inactive)
same,normalized growth,"S. cerevisiae deletion strains, locus YIL147C, strain SLN1, stronger effect = lower value",0.941 (inactive)
same,normalized growth,"S. cerevisiae deletion strains, locus YJL095W, strain BCK1, stronger effect = lower value",0.913 (inactive)
same,normalized growth,"S. cerevisiae deletion strains, locus YJL128C, strain PBS2, stronger effect = lower value",0.924 (inactive)
same,normalized growth,"S. cerevisiae deletion strains, locus YJL157C, strain FAR1, stronger effect = lower value",0.94 (inactive)
same,normalized growth,"S. cerevisiae deletion strains, locus YJL187C, strain SWE1, stronger effect = lower value",0.98 (inactive)
same,normalized growth,"S. cerevisiae deletion strains, locus YJR016C, strain ILV3, stronger effect = lower value",0.931 (inactive)
same,normalized growth,"S. cerevisiae deletion strains, locus YJR043C, strain POL32, stronger effect = lower value",0.952 (inactive)
same,normalized growth,"S. cerevisiae deletion strains, locus YJR066W, strain TOR1 (second series), stronger effect = lower value",0.897 (inactive)
same,normalized growth,"S. cerevisiae deletion strains, locus YJR066W, strain TOR1, stronger effect = lower value",0.997 (inactive)
same,normalized growth,"S. cerevisiae deletion strains, locus YJR075W, strain HOC1, stronger effect = lower value",0.975 (inactive)
same,normalized growth,"S. cerevisiae deletion strains, locus YKL048C, strain ELM1, stronger effect = lower value",0.928 (inactive)
same,normalized growth,"S. cerevisiae deletion strains, locus YKL067W, strain YNK1, stronger effect = lower value",0.904 (inactive)
same,normalized growth,"S. cerevisiae deletion strains, locus YKL101W, strain HSL1, stronger effect = lower value",0.874 (inactive)
same,normalized growth,"S. cerevisiae deletion strains, locus YKL193C, strain SDS22, stronger effect = lower value",0.943 (inactive)
same,normalized growth,"S. cerevisiae deletion strains, locus YKL203C, strain TOR2, stronger effect = lower value",0.996 (inactive)
same,normalized growth,"S. cerevisiae deletion strains, locus YLR039C, strain RIC1, stronger effect = lower value",0.565 (active)
same,normalized growth,"S. cerevisiae deletion strains, locus YLR058C, strain SHM2 (second series), stronger effect = lower value",0.975 (inactive)
same,normalized growth,"S. cerevisiae deletion strains, locus YLR085C, strain ARP6, stronger effect = lower value",0.503 (active)
same,normalized growth,"S. cerevisiae deletion strains, locus YLR113W, strain HOG1, stronger effect = lower value",0.835 (active)
same,normalized growth,"S. cerevisiae deletion strains, locus YLR133W, strain CKI1, stronger effect = lower value",0.909 (inactive)
same,normalized growth,"S. cerevisiae deletion strains, locus YLR262C, strain YPT6, stronger effect = lower value",0.68 (active)
same,normalized growth,"S. cerevisiae deletion strains, locus YLR403W, strain SFP1, stronger effect = lower value",0.898 (inactive)
same,normalized growth,"S. cerevisiae deletion strains, locus YML070W, strain DAK1, stronger effect = lower value",0.895 (inactive)
same,normalized growth,"S. cerevisiae deletion strains, locus YML094W, strain GIM5, stronger effect = lower value",0.841 (active)
same,normalized growth,"S. cerevisiae deletion strains, locus YMR001C, strain CDC5, stronger effect = lower value",0.95 (inactive)
same,normalized growth,"S. cerevisiae deletion strains, locus YMR205C, strain PFK2 (second series), stronger effect = lower value",0.917 (inactive)
same,normalized growth,"S. cerevisiae deletion strains, locus YMR219W, strain ESC1, stronger effect = lower value",0.986 (inactive)
same,normalized growth,"S. cerevisiae deletion strains, locus YMR263W, strain SAP30, stronger effect = lower value",0.956 (inactive)
same,normalized growth,"S. cerevisiae deletion strains, locus YMR277W, strain FCP1, stronger effect = lower value",0.937 (inactive)
same,normalized growth,"S. cerevisiae deletion strains, locus YMR307W, strain GAS1, stronger effect = lower value",0.535 (active)
same,normalized growth,"S. cerevisiae deletion strains, locus YNL006W, strain LST8, stronger effect = lower value",0.947 (inactive)
same,normalized growth,"S. cerevisiae deletion strains, locus YNL020C, strain ARK1, stronger effect = lower value",0.914 (inactive)
same,normalized growth,"S. cerevisiae deletion strains, locus YNL128W, strain TEP1, stronger effect = lower value",0.956 (inactive)
same,normalized growth,"S. cerevisiae deletion strains, locus YNL153C, strain GIM3, stronger effect = lower value",0.981 (inactive)
same,normalized growth,"S. cerevisiae deletion strains, locus YNL161W, strain CBK1, stronger effect = lower value",0.949 (inactive)
same,normalized growth,"S. cerevisiae deletion strains, locus YNL183C, strain NPR1, stronger effect = lower value",0.941 (inactive)
same,normalized growth,"S. cerevisiae deletion strains, locus YNL207W, strain RIO2, stronger effect = lower value",0.95 (inactive)
same,normalized growth,"S. cerevisiae deletion strains, locus YNL222W, strain SSU72, stronger effect = lower value",0.947 (inactive)
same,normalized growth,"S. cerevisiae deletion strains, locus YNL298W, strain CLA4 (second series), stronger effect = lower value",0.842 (inactive)
same,normalized growth,"S. cerevisiae deletion strains, locus YNL307C, strain MCK1 (second series), stronger effect = lower value",0.905 (inactive)
same,normalized growth,"S. cerevisiae deletion strains, locus YNL322C, strain KRE1, stronger effect = lower value",0.981 (inactive)
same,normalized growth,"S. cerevisiae deletion strains, locus YNR030W, strain Alg12, stronger effect = lower value",0.773 (active)
same,normalized growth,"S. cerevisiae deletion strains, locus YOL078W, strain AVO1, stronger effect = lower value",0.936 (inactive)
same,normalized growth,"S. cerevisiae deletion strains, locus YOL136C, strain PFK27, stronger effect = lower value",0.866 (inactive)
same,normalized growth,"S. cerevisiae deletion strains, locus YOR061W, strain CKA2, stronger effect = lower value",0.926 (inactive)
same,normalized growth,"S. cerevisiae deletion strains, locus YOR119C, strain RIO1, stronger effect = lower value",0.973 (inactive)
same,normalized growth,"S. cerevisiae deletion strains, locus YOR231W, strain MKK1, stronger effect = lower value",0.89 (inactive)
same,normalized growth,"S. cerevisiae deletion strains, locus YOR329C, strain SCD5, stronger effect = lower value",0.958 (inactive)
same,normalized growth,"S. cerevisiae deletion strains, locus YPL031C, strain PHO85, stronger effect = lower value",0.922 (inactive)
same,normalized growth,"S. cerevisiae deletion strains, locus YPL055C, strain LGE1, stronger effect = lower value",0.83 (inactive)
same,normalized growth,"S. cerevisiae deletion strains, locus YPL153C, strain RAD53, stronger effect = lower value",0.929 (inactive)
same,normalized growth,"S. cerevisiae deletion strains, locus YPL204W, strain HRR25, stronger effect = lower value",0.894 (inactive)
same,normalized growth,"S. cerevisiae deletion strains, locus YPL209C, strain IPL1, stronger effect = lower value",0.955 (inactive)
same,normalized growth,"S. cerevisiae deletion strains, locus YPL241C, strain CIN2, stronger effect = lower value",0.76 (active)
same,normalized growth,"S. cerevisiae deletion strains, locus YPL256C, strain CLN2, stronger effect = lower value",0.977 (inactive)
same,normalized growth,"S. cerevisiae deletion strains, locus YPR025C, strain CCL1, stronger effect = lower value",0.95 (inactive)
same,normalized growth,"S. cerevisiae deletion strains, locus YPR106W, strain ISR1, stronger effect = lower value",0.951 (inactive)
same,normalized growth,"S. cerevisiae deletion strains, locus YPR111W, strain DBF20, stronger effect = lower value",0.912 (inactive)
same,normalized growth,"S. cerevisiae deletion strains, locus YPR135W, strain CTF4, stronger effect = lower value",0.829 (inactive)
same,normalized growth,"S. cerevisiae deletion strains, strain NNK1, stronger effect = lower value",0.971 (inactive)
same,normalized growth,"S. cerevisiae deletion strains, strain TSCII, stronger effect = lower value",0.947 (inactive)
same,normalized growth,"S. cerevisiae strains, strain wild type, stronger effect = lower value",0.943 (inactive)
